Test systems include DU-145 prostate; K-562 leukemia; MALME-3M melanoma; MDA-MB-231 breast; RXF 393 renal; SF-268 CNS; SF-295 CNS; SF-539 CNS; UACC-257 melanoma; M14 melanoma; HCT-15 colon; HT29 colon; SNB-75 CNS; U251 CNS; PC-3 prostate; SK-MEL-5 melanoma; UACC-62 melanoma; LOX IMVI melanoma; SK-MEL-28 melanoma; SNB-19 CNS.
What all share (test): NCI-60 one-dose screen, 48 h (100 = growth as untreated, 0 = no growth, -100 = all killed)
Holding throughout (conditions): 10 µM

The panel holds about 83,000 compounds, 20% with a hit somewhere; the sample as a whole holds those more often.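 Negative percent growth values reflect cell death: -40 means 40% of the cells present at the start died, and -100 means all died.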 Unmarked numbers belong to inactive results. Activity calls are given as the source filed them. Rule for the calls: active = growth percent below 10; inactive = the rest.

Here are results for seven compounds from PubChem BioAssay (NCI).

As to `CCCCc1ccc(NC(=O)N(CCCl)N=O)cc1`, the growth with DU-145 prostate is 106%; with K-562 leukemia, 88.1%; with MALME-3M melanoma it was 101%; in the test with MDA-MB-231 breast, 107%; in the test on RXF 393 renal, 93.4%; with SF-268 CNS it was 79.3%. Also, the growth in the test on SF-295 CNS was 73.9%; with SF-539 CNS, 82.2%; with UACC-257 melanoma it was 103%; in the test on M14 melanoma, 99.2%; with HCT-15 colon it was 102%; with HT29 colon, 99.6%. Besides, the growth in the test on SNB-75 CNS was 90.4%; with U251 CNS it was 80.8%; in the test with PC-3 prostate it was 94%; with SK-MEL-5 melanoma it was 97.9%; in the test on UACC-62 melanoma, 86.2%; in the test with LOX IMVI melanoma, 89.3%. For the same compound, the growth in the test on SK-MEL-28 melanoma was 101%.
For `O=C1CC(c2cccc(-c3cccnc3)c2)=Nc2ccc(Br)cc2N1`, the growth is 65.8% in the test with DU-145 prostate; 54.2% with K-562 leukemia; 40.9% with MALME-3M melanoma; 43.6% in the test on MDA-MB-231 breast; 40.2% in the test with RXF 393 renal; 44.1% in the test on SF-268 CNS. For the same compound, the growth with SF-295 CNS is 48.7%; in the test on SF-539 CNS it was 55.7%; in the test on UACC-257 melanoma it was 38.5%; in the test on M14 melanoma it was 37.8%; with HCT-15 colon, 61.9%; in the test on HT29 colon it was 56.6%. In addition, the growth was 11.6% in the test on SNB-75 CNS; 27.2% in the test with U251 CNS; 30.8% in the test on PC-3 prostate; 8.01% (active) with SK-MEL-5 melanoma; 47.3% in the test with UACC-62 melanoma; 55.8% with LOX IMVI melanoma. For the same compound, the growth in the test with SK-MEL-28 melanoma is 67.5%.
On to `COc1ccc(S(=O)(=O)Nc2ccc(OCc3nnc(-c4ccc(Cl)cc4)o3)c(F)c2)cc1`, for which the growth is 76.7% in the test on DU-145 prostate; 43.2% in the test with K-562 leukemia; 67.8% in the test on MALME-3M melanoma; 54.6% in the test with MDA-MB-231 breast; 63.1% in the test on RXF 393 renal; 59.9% in the test with SF-268 CNS. For the same compound, the growth is 43.8% with SF-295 CNS; 70.5% in the test with SF-539 CNS; 23.3% in the test on UACC-257 melanoma; 78% in the test on M14 melanoma; 65.5% in the test with HCT-15 colon; 83.7% with HT29 colon. Further, the growth is 67.1% in the test on SNB-75 CNS; 68.4% in the test on U251 CNS; 52.3% with PC-3 prostate; 15.7% in the test with SK-MEL-5 melanoma; 42.4% in the test on UACC-62 melanoma; 52.7% in the test on LOX IMVI melanoma. For the same compound, the growth in the test with SK-MEL-28 melanoma is 83.8%.
Regarding `CCOC(=O)C1=C(Nc2ccc(OC)cc2)C(N)=NC1=N`, the growth in the test with DU-145 prostate was 44.1%; in the test with K-562 leukemia, 19%; in the test with MALME-3M melanoma, 31.9%; in the test with MDA-MB-231 breast, 67.5%; in the test with RXF 393 renal, 46.7%; in the test with SF-268 CNS, 60%. The growth is 54.8% in the test with SF-295 CNS; 25% in the test with SF-539 CNS; 44.9% with UACC-257 melanoma; 27.3% in the test with M14 melanoma; 11.7% in the test on HT29 colon; 51.9% with SNB-75 CNS. The growth in the test on SNB-19 CNS was 66.8%; with U251 CNS, 51.7%; in the test with PC-3 prostate, 40.5%; in the test with SK-MEL-5 melanoma it was 21.5%; in the test on UACC-62 melanoma, 30.4%; in the test with LOX IMVI melanoma, 52%. In the test with SK-MEL-28 melanoma, the growth was 67.3%.
In the case of `CC(=O)/C(=C\c1ccc(Cl)cc1)c1ccccc1`, the growth in the test with DU-145 prostate is 0.722% (active); in the test on K-562 leukemia, 8.97% (active); in the test on MALME-3M melanoma it was 73.1%; in the test on MDA-MB-231 breast it was 19.4%; with RXF 393 renal it was 25.7%; in the test on SF-268 CNS, 23.9%. Besides, the growth in the test with SF-295 CNS was -6.11% (active); in the test with SF-539 CNS, -1.66% (active); with UACC-257 melanoma it was 72.2%; with M14 melanoma, 1.53% (active); with HCT-15 colon, 10.3%; in the test on SNB-75 CNS, 37.4%. Also, the growth was 29.7% in the test with SNB-19 CNS; 13.6% in the test on U251 CNS; 21.9% in the test on PC-3 prostate; -35.6% (active) with SK-MEL-5 melanoma; 29.2% in the test on UACC-62 melanoma; 0.385% (active) in the test on LOX IMVI melanoma. The growth with SK-MEL-28 melanoma was 65%.
On to `CCCN(CCC)CCCNC(=O)c1cc2c(-c3ccc(OC)c(OC)c3)nn(C)c2s1`, for which the growth is 13% with DU-145 prostate; 6.33% (active) with K-562 leukemia; 27.6% in the test with MALME-3M melanoma; 21.8% with MDA-MB-231 breast; -2.45% (active) in the test on RXF 393 renal; 14.5% in the test on SF-268 CNS. Moreover, the growth is 35% with SF-295 CNS; 10.9% with SF-539 CNS; 7.46% (active) in the test with UACC-257 melanoma; 9.55% (active) in the test with M14 melanoma; 24.7% with HCT-15 colon; 22.7% in the test on SNB-75 CNS. The growth is 35% in the test on SNB-19 CNS; 9.87% (active) in the test with U251 CNS; 16.1% with PC-3 prostate; -60.8% (active) in the test on SK-MEL-5 melanoma; 14.1% in the test on UACC-62 melanoma; 10.2% in the test with LOX IMVI melanoma. The growth in the test on SK-MEL-28 melanoma is 37.6%.
With `COc1ccc2c(=O)cc(C(Cl)(Cl)Cl)oc2c1`, the growth with DU-145 prostate was 0.575% (active); with K-562 leukemia, -12.7% (active); in the test on MALME-3M melanoma, -87.5% (active); with MDA-MB-231 breast, -31.1% (active); in the test on RXF 393 renal it was -72.1% (active); in the test on SF-268 CNS, -36.4% (active). In addition, the growth was -31.1% (active) in the test on SF-295 CNS; -27.4% (active) with SF-539 CNS; -48.9% (active) in the test with UACC-257 melanoma; -67.1% (active) in the test with M14 melanoma; -41.8% (active) in the test on HT29 colon; -78.3% (active) in the test with SNB-75 CNS. The growth in the test on SNB-19 CNS is 1.99% (active); in the test with U251 CNS it was -0.183% (active); in the test on PC-3 prostate, -37% (active); in the test with SK-MEL-5 melanoma, -91.9% (active); in the test on UACC-62 melanoma, -73.2% (active); in the test on LOX IMVI melanoma it was -15.5% (active). The growth in the test on SK-MEL-28 melanoma is -82.7% (active).
